# ± gives the standard deviation of the averaged measurements.
# What was measured:
# Assay in all cases: cell viability (% of vehicle); higher = less cytotoxic
# HCI01 [1] = cells of a triple-negative basal-like breast cancer xenograft; settings: 1 µM; 72 h
# UCD52 [2] = cells of a triple-negative basal-like breast cancer xenograft; settings: 1 µM; 72 h
# WHIM2 [3] = cells of a triple-negative basal-like breast cancer xenograft; settings: 1 µM; 72 h
# WHIM30 [4] = cells of a triple-negative basal-like breast cancer xenograft; settings: 1 µM; 72 h
# HCI01 [5] = settings: 10 µM; 72 h
# HCI03 = cells of an ER-positive luminal breast cancer xenograft; settings: 10 µM; 72 h
# HCI09 = cells of a triple-negative luminal androgen receptor type breast cancer xenograft; settings: 10 µM; 72 h
# HCI11 = cells of an ER-positive luminal breast cancer xenograft; settings: 10 µM; 72 h
# HCI13 = cells of an ER-positive luminal breast cancer xenograft; settings: 10 µM; 72 h
# HCI16 = cells of a triple-negative basal-like breast cancer xenograft; settings: 10 µM; 72 h
# UCD52 [6] = settings: 10 µM; 72 h
# WHIM2 [7] = settings: 10 µM; 72 h
# WHIM30 [8] = settings: 10 µM; 72 h
Structure (SMILES),cell viability (HCI01 [1]),cell viability (UCD52 [2]),cell viability (WHIM2 [3]),cell viability (WHIM30 [4]),cell viability (HCI01 [5]),cell viability (HCI03),cell viability (HCI09),cell viability (HCI11),cell viability (HCI13),cell viability (HCI16),cell viability (UCD52 [6]),cell viability (WHIM2 [7]),cell viability (WHIM30 [8])
Cl.Cl.O=C1c2c(O)ccc(O)c2C(=O)c2c(NCCNCCO)ccc(NCCNCCO)c21 [Mitoxantrone HCl],105,36.2,27.3,37.2,55.3 ± 38,111,25.9 ± 0.83,55.7,73.4 ± 11,117,27.5 ± 0.38,41.3 ± 18,65.4 ± 12
COc1cc2c(Oc3ccc(NC(=O)C4(C(=O)Nc5ccc(F)cc5)CC4)cc3F)ccnc2cc1OCCCN1CCOCC1,89.1,48.2,71.2,70.2,35.4 ± 4.4,55,65.7 ± 32,52.7,60.2 ± 6.2,48,28 ± 2.1,50.1 ± 11,64.8 ± 15
Cc1cc(-n2c(=O)[nH]c(=O)n(C)c2=O)ccc1Oc1ccc(SC(F)(F)F)cc1 [Toltrazuril],90.8,97.6,105,90.8,75.8 ± 1.2,132,61.9 ± 18,84,117 ± 11,115,79.5 ± 4.9,41.3 ± 3.9,98.6 ± 14
CC1CC(=O)NN=C1c1ccc(NN=C(C#N)C#N)cc1 (stereo unspecified) [Levosimendan],89.2,95.2,114,96.7,50.6 ± 31,183,51.9 ± 30,139,145 ± 28,82.2,51.1 ± 2.5,47.8 ± 9.7,86.7 ± 2.7
CN(C)CCOc1ccc(C(=C(CCCl)c2ccccc2)c2ccccc2)cc1.O=C(O)CC(O)(CC(=O)O)C(=O)O [Toremifene Citrate],127,98.4,119,102,37.2 ± 1.9,63.8,34.3 ± 1.8,86.8,46.4 ± 2.6,73.2,38.3 ± 2.4,43.3 ± 4.1,54.4 ± 4.8
COc1ccc2cc1Oc1ccc(cc1)CC1c3c(cc4c(c3Oc3cc5c(cc3OC)CCN(C)C5C2)OCO4)CCN1C (stereo unspecified) [Cepharanthine],86.1,52.9,80.7,60.6,57.1 ± 12,64.3,26.6 ± 5.9,73.5,159 ± 37,170,36.2 ± 1.8,64.7 ± 8.1,94.3 ± 9.8
Clc1ccc(C(Cn2ccnc2)OCc2c(Cl)cccc2Cl)c(Cl)c1.O=[N+]([O-])O (stereo unspecified) [Isoconazole nitrate],123,112,126,105,57.9 ± 28,119,25.8 ± 3.4,101,54.2 ± 8.2,140,44.1 ± 5.8,52.1 ± 6.9,100 ± 2.2
